High-throughput results as filed in PubChem BioAssay.
hgDAF12 agonist: activates the H. glycines DAF-12 receptor ligand-binding domain; HEK293 GAL4-hgDAF12 UAS-luciferase reporter, agonist luminescence; normalized to butyrate control; activation, % at 6.8 µM; hit rate 1.8% among 370,000;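 active = activation above a cutoff set at the mean of all screened compounds plus 3 SD, cut at about 10% in these data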
ssDAF-12 act: activates DAF-12 receptor from parasite S. stercoralis. HEK293 ssDAF-12/GRIP1 lit1-tk-luc reporter, luminescence; % of 3 µM dafachronic acid response. activation, % at 6.8 µM. hit rate 1% among 370,000. AID 652126;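 active = activation above the mean over all tested compounds plus 3 SD, cut at about 0.9% in these data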
DAX1 inh-1: inhibitors of DAX1 repression of SF-1 activated StAR promoter; AID 652010; HEK293T StAR-luciferase reporter, SF-1/DAX-1 repression relief; hit rate 1.1% among 370,000; inhibition, % at 6.8 µM;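 active = inhibition above the mean over all tested compounds plus 3 SD, cut at about 3.6% in these data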;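 note: higher inhibition means more luminescence from relief of DAX-1 repression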
GAA850 FXN act: increases GAA850 frataxin promoter reporter activity; HEK293 lucGAA850 FXN promoter luciferase reporter, 24 h; percent of 10 µM SAHA response; activation, % at 6 µM; hit rate 0.56% among 360,000;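 active = activation above the average of all compounds screened plus 3 SD, cutoff fixed separately per campaign, cut at about 7.5% in these data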
hcDAF-12 act: H. contortus DAF-12 activation, primary screen; activation, % at 6.8 µM; hit rate 1.4% among 370,000; AID 652067; HEK293 hcDAF-12 lit1-tk-luc reporter, luminescence; 0% DMSO, 100% Δ7-dafachronic acid;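 active = activation above the mean of all tested compounds plus 3 SD, cut at about 5.5% in these data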
DAX1 inh-2: NR0B1 (DAX1) inhibition; P51843; HEK293 Gal4-DAX1 luciferase reporter, luminescence; hit rate 0.99% among 340,000; inhibition, % at 6.75 µM;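 active = inhibition above the mean over all tested compounds plus 3 SD, cut at about 4.2% in these data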;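 note: inhibition shows as a rise in luminescence from relieved DAX1 repression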
Target sequence (P51843 207-470 limits assumed): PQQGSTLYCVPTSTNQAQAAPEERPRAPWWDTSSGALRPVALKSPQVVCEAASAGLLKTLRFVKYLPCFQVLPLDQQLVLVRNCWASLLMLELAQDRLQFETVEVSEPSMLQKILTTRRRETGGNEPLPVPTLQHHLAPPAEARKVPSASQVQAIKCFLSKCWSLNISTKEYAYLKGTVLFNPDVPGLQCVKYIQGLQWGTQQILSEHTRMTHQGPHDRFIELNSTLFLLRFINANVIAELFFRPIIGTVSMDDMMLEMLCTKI
A number is an active result; i = inactive; nt = no result shown. Only some compounds are listed: those with a hit (about 4.5% of all), similar ones and a draw of the others.

SMILES	hgDAF12 agonist	ssDAF-12 act	DAX1 inh-1	GAA850 FXN act	hcDAF-12 act	DAX1 inh-2
COc1ccc(C2Nc3ccc4ccccc4c3-c3c2c(=O)oc2ccccc32)cc1 (stereo unspecified)	i	1.4	i	i	i	i
O=C(O)CN1C(=O)C2(OCCO2)c2cc(Br)ccc21	i	i	i	i	i	5.2
CN(C)CCCN1C(=O)c2oc3ccc(F)cc3c(=O)c2C1c1cccnc1 (stereo unspecified)	11.3	i	i	i	i	i
Cc1ccc2nc(-c3ccc(F)cc3)c(Cc3ccsc3)n2c1	10.4	i	i	nt	i	nt
CC(=O)c1cccc(NC(=O)COC(=O)CCc2ccc(S(=O)(=O)N3CCOCC3)cc2)c1	i	i	i	i	i	4.3
CC(=O)c1ccccc1OCCOCCOCCOc1ccccc1C(C)=O	i	i	i	i	i	i
O=C(Nc1cc2c(cc1Br)OCCCO2)c1ccccc1	11	i	i	i	i	i
N/C(=N/OCc1cccc([N+](=O)[O-])c1)c1nonc1N	i	i	i	i	i	i
COC(=O)c1ccccc1S(=O)(=O)N1CCC(C(=O)NCC2CCCO2)CC1 (stereo unspecified)	i	i	i	i	i	4.3
COC(=O)[C@H](C(C)C)N(Cc1cn(CC2CCCCC2)nn1)S(=O)(=O)c1ccc(F)cc1Br	i	i	i	nt	i	nt
O=C(c1ccccc1)N(CCCn1ccnc1)C(c1ccccc1)c1nc2ccccc2[nH]1 (stereo unspecified)	i	i	3.6	nt	i	nt
O=S(=O)(NCCCc1ccccc1)c1ccc(F)c(F)c1	i	i	i	i	i	4.8
Cc1ccc2c(c1C)NC(=O)C21N2CCCC2C(C(=O)c2ccc3ccccc3c2)C12C(=O)Nc1ccccc12 (stereo unspecified)	i	1.1	i	i	i	i
COC(=O)[C@@]12CCCCC3=C1N(CCC3)C(=O)[C@H]2CC(=O)N1CCN(C(=O)C2CC2)CC1	i	i	i	nt	i	nt
COC(=O)[C@]12C[C@H](CC(=O)NCCC(C)C)C(=O)N(Cc3ccccc3)C1=C[C@H](COCc1ccccc1)O[C@@H]2C	i	i	i	nt	i	nt
O=C(NCCc1ccccc1)OCc1cn(Cc2ccc(F)c(F)c2)nn1	i	i	i	nt	i	nt
Cc1cccnc1CCNC(=O)CCc1nnc(CCc2ccccc2)o1	i	i	i	i	i	4.7
COc1ccc(-n2c(SCC(=O)Nc3cc(C)c(NC(=O)c4ccccc4)cc3OC)nnc2-c2cccnc2)cc1	i	i	i	nt	i	nt
Cc1cc(OCC(=O)N2CCCCCC2)ccc1[N+](=O)[O-]	12	i	i	i	i	i
COc1ccc(-c2nnc(-c3cccs3)o2)cc1OC	12	i	i	i	i	i
O=C(NC1CCCC1)c1cc2c(ccc3ccccc32)o1	11	i	i	i	i	i
COc1ccc(OCCN2C(=O)c3ccccc3C2=O)cc1	i	i	i	i	i	i
CCN(CC)CCCNC(=O)CC1Oc2ccccc2NC1=O (stereo unspecified)	i	i	i	nt	i	nt
COc1ccc(CC(=O)Nc2sccc2C#N)cc1S(=O)(=O)N1CCOCC1	i	i	i	i	6.0	i
O=C(O)c1ccc2cccnc2n1	i	1.3	i	i	i	i
SMILES	hgDAF12 agonist	ssDAF-12 act	DAX1 inh-1	GAA850 FXN act	hcDAF-12 act	DAX1 inh-2
CCc1ccc(NC(=S)N2CCCCCCC2)cc1	11	i	i	i	i	i
CCOC(=O)C1CCN(c2ccc(-c3cccs3)nn2)CC1	i	i	i	i	i	i
Nc1nc2ccccc2n1C(=O)c1ccc(F)cc1	i	i	3.9	i	i	i
COc1cc(C(=O)Nc2ccc(S(=O)(=O)Nc3cc(C)nc(C)n3)cc2)cc(OC)c1OC	i	i	i	i	i	6.4
Fc1ccccc1-c1n[nH]c(=S)n1N=Cc1ccc(-c2ccccc2)cc1	i	i	i	nt	i	nt
Cc1ccc2nc(SC(C)C(=O)N3CCCCC3)[nH]c2c1 (stereo unspecified)	i	1.8	i	i	i	i
C#CCNC(=O)C[C@H]1C[C@@]2(C(=O)OC)C(=C[C@H](C(C)C)O[C@@H]2C2CC2)N(Cc2ccc3c(c2)OCO3)C1=O	i	i	i	nt	i	nt
Cc1nc(C(=O)NNC(=O)c2ccccc2)c(C(F)(F)F)o1	i	i	i	i	i	4.3
O=[N+]([O-])c1ccc2c(c1)C(=NO)c1cc(Cl)c(Cl)cc1-2	i	i	i	i	i	i
Fc1ccccc1-c1nc(-c2ccncc2)no1	i	1.1	i	i	i	4.8
O=C(COC(=O)CSc1ccc(F)cc1)NCCCc1ccccc1	i	1.1	i	i	i	i
O=C(Nc1ccccc1)C1C2CCCCC21 (stereo unspecified)	i	i	i	i	i	i
COCCCN1C(=O)[C@H](CC(=O)N2CCC(c3ccccc3)CC2)[C@]2(C(=O)OC)CCCCC=C12	i	i	i	nt	i	nt
O=C(Nc1nnc(-c2ccco2)o1)C1CC1	i	i	i	i	6.4	i
Cc1nc([N+](=O)[O-])c(Br)n1CC(=O)c1ccccc1	i	i	i	i	i	i
O=C(O)COCC(=O)Nc1ccccc1-c1ccccc1	i	i	i	i	i	i
CC(=O)Nc1ccc(S(=O)(=O)C(C#N)c2nc3ccccc3nc2NCCCO)cc1 (stereo unspecified)	i	i	i	i	i	5.3
NS(=O)(=O)c1cccc(NS(=O)(=O)c2ccc3ccccc3c2)c1	i	i	i	i	i	i
O=C(Cc1sc(Nc2ccccc2)nc1-c1ccccc1)NCc1ccccn1	11	i	i	i	6.0	i
CCCC1CCC2(CCC(=O)N2CCC#N)CC1 (stereo unspecified)	i	i	i	nt	i	nt
O=C(NCc1ccccc1)[C@@H]1CCCN1C(=O)[C@H]1CCCN1C(=O)c1c(F)cccc1F	i	i	i	nt	i	nt
CC(=O)c1c(C)[nH]c(C(=O)CN2C(=O)NC3(CCCCC3C)C2=O)c1C (stereo unspecified)	i	i	i	i	i	i
S=C(Nc1cccnc1)N1CCc2ccccc21	i	i	i	i	6.4	i
C[C@H](CO)N1C[C@H](C)[C@H](CN(C)Cc2ccc(Oc3ccccc3)cc2)Oc2cc(Br)ccc2S1(=O)=O	i	i	i	i	i	i
O=S1(=O)N[C@H](Cc2ccccc2)COc2cccc(N3CCC[C@H]3CO)c21	i	i	i	nt	i	nt
SMILES	hgDAF12 agonist	ssDAF-12 act	DAX1 inh-1	GAA850 FXN act	hcDAF-12 act	DAX1 inh-2
Cc1nc2ccc(Br)cn2c1C(=O)N/N=C\c1ccccc1Cl	i	i	i	i	i	i
Cc1cccc([C@@H]2[C@@H]3C(=O)N(Cc4ccccc4)C(=O)[C@@H]3[C@]3(CC(C)C)C(=O)N(c4cccc(F)c4)C(=O)N23)c1	i	i	i	i	i	i
Cc1ccc(Cc2c(-c3ccc(C)cc3)nc3ccc(Cl)cn23)cc1	i	i	3.8	i	i	i
CCC[C@H]1[C@@H](NC(=O)C2CCC2)CC[C@@]23CCCN2C(=O)CCC[C@@H]13	i	i	nt	nt	i	nt
CCC(=O)Oc1ccc(-c2nc(-c3cccnc3)no2)cc1	11	i	i	i	i	i
COc1ccc(C(=O)NC(CC(C)C)C(=O)O)cc1OC (stereo unspecified)	i	i	i	i	i	i
CCOc1ccc(C2N(c3ccc(OC)cc3)C(=O)C3CCCN32)cc1OC (stereo unspecified)	i	i	i	i	i	4.8
